Measurements published in PubChem BioAssay AID1456 (Vanderbilt High Throughput Screening Facility, 2008).
Screen size: about 190,000 compounds; about 4,100 (2.2%) were called active. The sample as a whole holds a higher share of actives than the screen did. Unmarked numbers belong to inactive results.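 How the source made its calls: active means thallium flux slope and its plate-corrected score both differing from the plate sample mean at a set confidence after two filtering rounds, in either direction; inactive means the rest.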

The compounds below were run against Solute carrier family 12 member 5 (Homo sapiens) (UniProt Q9H2X9) (assay: modulation of human KCC2 ion transport – cell-based, HEK293 KCC2, FluoZin-2 fluorescence, MLSMR, primary screen (AID 1456;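 further: slope of fluorescence scaled to starting intensity during 10 to 20 s after thallium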)). Conditions: KCC2 cells, thallium flux FluoZin-2 fluorescence; at 10 µM.
Sequence of Solute carrier family 12 member 5 (Homo sapiens) (Q9H2X9 whole entry, looked up): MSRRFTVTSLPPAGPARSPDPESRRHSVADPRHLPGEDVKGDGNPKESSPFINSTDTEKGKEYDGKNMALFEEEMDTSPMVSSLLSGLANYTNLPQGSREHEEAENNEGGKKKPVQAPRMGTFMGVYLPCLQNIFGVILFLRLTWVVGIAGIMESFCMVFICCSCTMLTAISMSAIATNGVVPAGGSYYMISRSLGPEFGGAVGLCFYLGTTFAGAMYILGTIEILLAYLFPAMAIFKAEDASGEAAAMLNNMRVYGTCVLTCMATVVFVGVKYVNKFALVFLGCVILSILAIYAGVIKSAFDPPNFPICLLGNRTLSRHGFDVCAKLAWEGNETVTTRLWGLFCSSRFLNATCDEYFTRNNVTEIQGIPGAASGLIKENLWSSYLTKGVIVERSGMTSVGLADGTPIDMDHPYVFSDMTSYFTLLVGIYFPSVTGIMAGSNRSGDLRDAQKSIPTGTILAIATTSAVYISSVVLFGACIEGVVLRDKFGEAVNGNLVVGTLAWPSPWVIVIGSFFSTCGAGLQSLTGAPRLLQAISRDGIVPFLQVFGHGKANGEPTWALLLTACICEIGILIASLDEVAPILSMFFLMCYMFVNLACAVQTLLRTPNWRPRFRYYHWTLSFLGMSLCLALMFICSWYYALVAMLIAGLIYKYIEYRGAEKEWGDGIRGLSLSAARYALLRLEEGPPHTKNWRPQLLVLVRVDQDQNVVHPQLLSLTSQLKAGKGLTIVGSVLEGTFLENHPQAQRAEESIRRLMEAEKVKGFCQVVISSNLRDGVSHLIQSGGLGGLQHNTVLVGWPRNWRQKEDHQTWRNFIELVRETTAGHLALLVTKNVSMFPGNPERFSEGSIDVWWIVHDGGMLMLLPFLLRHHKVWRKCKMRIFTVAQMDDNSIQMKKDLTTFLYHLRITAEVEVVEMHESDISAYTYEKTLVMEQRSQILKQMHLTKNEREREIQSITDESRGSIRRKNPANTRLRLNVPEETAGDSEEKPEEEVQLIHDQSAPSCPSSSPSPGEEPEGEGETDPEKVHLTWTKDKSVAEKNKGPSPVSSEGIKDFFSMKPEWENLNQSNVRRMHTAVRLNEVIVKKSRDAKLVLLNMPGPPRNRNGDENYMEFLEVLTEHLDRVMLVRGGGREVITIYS

| SMILES | B-score of Tl+ flux slope (higher = more flux/activation; lower = inhibition) |
| --- | --- |
| O=C(COc1ccccc1)N1CCN=C1SCc1cccc(F)c1 | 0.197 |
| CCCc1ccc(C(=O)[C@@H]2[C@@H](C(C)=O)N3c4ccc(F)cc4C=C[C@@H]3[C@@]23C(=O)Nc2ccccc23)cc1 | 0.383 |
| N#CCCCn1c(O)c(N=NC(=O)C(O)c2ccccc2)c2ccccc21 (stereo not drawn) | -0.218 |
| CC(C)OP(=O)(OC(C)C)C(Nc1ccccc1)c1cccc([N+](=O)[O-])c1 (stereo not drawn) | -1.5 |
| CCOC(=O)c1ccccc1N1C(=O)C2Sc3[nH]c(=O)sc3C(/C=C/c3ccccc3)C2C1=O (stereo not drawn) | -6.82 (active) |
| COc1cc2c(cc1OC)C(/C=C/c1ccco1)=NCC2 | -1.64 |
| COc1ccc(CC(=O)NCC(=O)N/N=C/c2cc(Br)ccc2OC)cc1 | -1.94 |
| Cc1ccc(C(=O)NNC2=Nc3cc([N+](=O)[O-])ccc3OC2)cc1 | 0.865 |
| CCN(CC)CCn1cnc2c1c(=O)n(CCOC(=O)c1cc(OC)c(OC)c(OC)c1)c(=O)n2C | -0.175 |
| CN(Cc1cccc2ncccc12)C(=O)CC1C(=O)NCCN1Cc1ccc(F)cc1 (stereo not drawn) | -0.00882 |
| COc1ccc(OCC(O)CNCCNc2nccc(C(F)(F)F)n2)cc1 (stereo not drawn) | 0.542 |
| C=CCNC(=S)NNC(=O)COc1c(Cl)cc(Cl)cc1Cl | 7.57 (active) |
| COc1cccc(C(=O)n2ccc(-c3cccs3)n2)c1 | 0.604 |
| Cc1cccc(OCC(=O)NC(=S)Nc2ccccc2N2CCOCC2)c1 | 8.7 (active) |
| C#CCNc1ccc(C(=O)OCC)cc1 | 0.0911 |
| COc1ccc(NC(=O)COC(=O)c2ccc(NS(=O)(=O)/C=C/c3ccccc3)cc2)cc1 | 4.56 (active) |
| N=c1oc2ccccc2cc1C(=O)N/N=C/c1ccccc1 | -3.75 (active) |
| O=C(NC1(C(F)(F)F)NC(=O)N(C2CCCCC2)C1=O)c1ccco1 (stereo not drawn) | 0.89 |
| O=C(NNc1cc(Cl)cc(Cl)c1)c1c(F)cccc1Cl | -0.755 |
| CC1CCN(Cc2nc(-c3ccc(Cl)cc3)no2)CC1 | -0.00541 |

| SMILES | B-score of Tl+ flux slope (higher = more flux/activation; lower = inhibition) |
| --- | --- |
| Clc1ccc2nc(-c3ccccc3)nc(C(Cl)Cl)c2c1 | 0.642 |
| CCOC(=O)C(C)n1cnc2sc(C)c(C)c2c1=O (stereo not drawn) | 0.498 |
| CN1CCN(c2ncc3c(n2)CC(c2ccccc2F)CC3=O)CC1 (stereo not drawn) | -1.12 |
| c1ccc2c(c1)OCCOCCOCCO2 | -0.0153 |
| O=C1CC(c2cccc(F)c2)C2=C(CCCC2=O)N1 (stereo not drawn) | -0.124 |
| CC1CCCCN1S(=O)(=O)c1ccc(C(=O)Nc2nnc(-c3cccs3)o2)cc1 (stereo not drawn) | 6.64 (active) |
| CC1CN(c2nc(Nc3ccccc3)nc(N)c2[N+](=O)[O-])CC(C)O1 (stereo not drawn) | -0.457 |
| S=c1[nH]nc(Nc2ccccc2)s1 | -8.06 (active) |
| O=S(=O)(c1cccc(-c2nnc3n2CCCCC3)c1)N1CCOCC1 | -1.09 |
| Cc1nnsc1C(=O)NCc1c(F)cccc1Cl | 0.221 |
| COc1cc(CN2CCN(Cc3ccc(C)cc3)CC2)c([N+](=O)[O-])cc1OC | -0.767 |
| O=C(N/N=C/c1ccc(Br)o1)c1cncc(Br)c1 | 7.4 (active) |
| Cc1nnc(SCC(=O)N2CCc3ccccc3C2)s1 | 0.173 |
| C/C(=N/NC(=O)c1cc(Cl)ccc1O)C12CC3CC(CC(C3)C1)C2 | 4.51 (active) |
| CCOC(=O)CSc1nnc(CNc2nc(-c3ccccc3)cs2)n1C | -1.31 |
| COc1ccc(NC(=S)Nc2ccccc2Cl)cn1 | 0.811 |
| Cc1c(NC(=O)CN2C(=O)C(=O)N(Cc3ccccc3)C2=O)c(=O)n(-c2ccccc2)n1C | 0.0462 |
| O=C(CS(=O)(=O)c1ccc(C(F)(F)F)cn1)NNC(=O)c1ccccc1 | -0.101 |
| CC(NC(=S)Nc1ccccc1)C(c1cccs1)N1CCOCC1 (stereo not drawn) | 0.588 |
| CC(C)c1nc(SCC(=O)NC(=O)NC(C)(C)C)n[nH]1 | -0.671 |

| SMILES | B-score of Tl+ flux slope (higher = more flux/activation; lower = inhibition) |
| --- | --- |
| Cc1cccc(C(=O)OCC(=O)NCC(C)C)c1O | -0.558 |
| CCN(CC(=O)Nc1cccc(S(N)(=O)=O)c1)Cc1nc2ccccc2c(=O)[nH]1 | 1.06 |
| Cc1ccc(C(O)P(=O)(OC(C)C)c2ccc(N(C)C)cc2)cc1 (stereo not drawn) | 0.0994 |
| COC(=O)[C@H](C)[C@H]1C[C@]1(C)[C@H](NC(=O)OCc1ccccc1)c1ccccc1 | 2.81 |
| COc1ccc(CNC(=O)C(Cc2ccccc2)n2cccc2)cc1 (stereo not drawn) | -2.15 |
| O=C(NNc1ccccc1Cl)C(O)(c1cccc(C(F)(F)F)c1)c1cccc(C(F)(F)F)c1 | 14.9 (active) |
| COc1ccc(CCNS(=O)(=O)c2cccc3cccnc23)cc1OC | -0.941 |
| CCC(=O)N1c2ccccc2NC2=C(C(=O)CCC2)C1c1ccco1 (stereo not drawn) | 1.12 |
| S=c1[nH]nc(-c2ccco2)n1/N=C/c1ccc(Br)s1 | 12.6 (active) |
| O=c1c2c3c(sc2n(CCN2CCCC2)c(=O)n1Cc1ccccc1)CCCCC3 | -0.146 |
| COC(=O)c1ccccc1N=Nc1c(C)[nH][nH]c1=O | 0.855 |
| CCOC(=O)c1cccnc1NC(=O)c1ccncc1 | 0.477 |
| O=C(Nc1nc(-c2ccncc2)cs1)C1COc2ccccc2O1 (stereo not drawn) | -0.139 |
| S=c1[nH]nc(COc2ccccc2)n1-c1ccccc1 | 0.195 |
| Cn1c(C(=O)NCCc2ccsc2)cc2c(=O)n(C)c3ccccc3c21 | -3.14 (active) |
| COc1cc(OC)cc(/C(N)=N/O)c1 | -0.654 |
| S=C(Nc1ccc(Br)cc1Cl)NC1CCN(Cc2ccccc2)CC1 | -1.46 |
| COC(=O)c1sccc1NC(=O)COc1ccc(Cl)cc1 | 0.143 |
